# Values joined by “and” are separate entries in the source; they are usually repeats but may differ in a detail not shown here. Identical values can stand only once. Results filed as inconclusive are left out. A number with no mark means an inactive call. Active and inactive are the calls of the source. Calls follow the shape of the dose curve; as a rule, active = well fitted inhibition curve with a large enough effect; inconclusive = small, poorly fitted or top-dose-only effect; inactive = no such curve, though single readings can be large or run the other way.
# Experiment: qHTS Assay for Lipid Storage Modulators: S3 Assay against Probe and Analogs
# Conditions: Drosophila S3 cells, BODIPY lipid droplet fluorescence, 18-24 h, oleic acid added to induce droplets; series mostly up to 46.1 µM; activity, negative = lipid storage inhibition: at the top concentration
# Description: Storing lipids as a reservoir for energy or the anabolism of elementary metabolites is a common feature of probably all cells and is conserved from bacteria to humans. The universal cellular lipid storage organelle is the so-called lipid storage droplet (LD). Although ubiquitous, LDs share a simple structure composed of a hydrophobic core that harbors the storage lipids, which is shielded by a droplet-specific phospholipid monolayer to which proteins are attached. The current model of LD biogenesis involves an incorporation of the lipid core into the membrane leaflets of the endoplasmic reticulum (ER) followed by a subsequent budding-like maturation of a LD, which ultimately pinches off. Once released, LD volume can increase by localized lipogenesis or fusion of existing droplets. Storage lipids are re-mobilized enzymatically by lipase activity. Lipase regulation in the adipocyte is heavily studied and involves multiple components including catecholamine signaling, the LD-associated proteins Perilipin and comparative gene identification-58 (CGI-58) and at least two lipases named hormone sensitive lipase (HSL) and adipocyte triglyceride lipase (ATGL). LD regulation outside of the adipocyte is poorly understood and only few components are known. However, there is an urgent need to learn more about ectopic fat depots as mislocalized storage of lipids, for example in the liver or muscle, is an eminent health problem associated with insulin resistance or the metabolic syndrome. We developed a laser-scanning cytometer assay to enable 1,536-well screening and combined the results of the small molecules screen with an RNAi database based on lipid storage. In this assay we tested analogs of the probe against the original qHTS assay, which involved drosophila melanogaster cells (S3), to see if these small molecules could disrupt lipid storage. NIH Molecular Libraries Probe Production Centers Network [MLPCN] NIH Chemical Genomics Center [NCGC] MLPCN Grant: MH085686 Assay Submitter (PI): Mathias Beller, Max-Planck-Institut fur Biophysikalische Chemie
# qHTS was performed with embryonic Drosophila S3 cells (Bloomington Drosophila Genomics Resource Center [DGRC]). We dispensed 4 uL of cells at 1.25 x 10^6 cells/mL into LoBase Aurora COC 1,536-well plates (black walled, clear bottom) with a bottle-valve solenoid-based dispenser (Aurora) to obtain 5,000 cells/well. Triacsin C (Sigma-Aldrich T-4540), an inhibitor of long-chain fatty acyl CoA synthetase that blocks synthesis of triglycerides, was used as a positive control for lipid under-storage. A total of 23 nL of compounds dissolved in DMSO at different concentrations were transferred to the assay plates using a Kalypsys pin tool equipped with a 1,536-pin array containing 10-nL slotted pins (FP1S10, 0.457-mm diameter, 50.8 mm long; V&P Scientific). The final DMSO concentration was 0.46%. One microliter of oleic acid at 400 uM (Calbiochem, #4954) was added to induce lipid droplet formation in the cells, and the plates were lidded with stainless steel rubber gasket lined lids containing pinholes. After 18-24 h incubation at 25 0C and 95% humidity, 4 uL of the BODIPY lipid dye 493/503 (1:2000, Molecular Probes) and the Cell Tracker Red CMTPX dye (Life Technologies, # 34552) were added to the wells to stain lipid droplets and enumerate cell number, respectively. Fluorescence was detected by excitation of the fluorophores with a 488-nm laser on an Acumen Explorer (TTP Lab Tech). The total intensity in channel 1 (500-530 nm) reflected lipid droplet accumulation. Cells were detected using channel 3 (575-640 nm) with 5-um width and 100-um depth filters. The ratio of the total intensity in PMT channel 1 over total intensity of channel 3 was also calculated. Percent activity was computed relative to an internal control (100% inhibited lipid droplet deposition due to the presence of 20 uM Triacsin C), which was added to 32 wells/plate.
SMILES,Potency,"activity, negative = lipid storage inhibition [%]"
CCOC(=O)C1CCN(C(=O)C2(NC(=O)Nc3ccccc3Cl)CCCCC2)CC1,166 nM (active),
CCOc1ccc(CCNC(=O)Cc2ccccc2)cc1OCC,,46.7
CCOC(=O)C1CCN(C(=O)C(C)(C)NC(=O)Nc2ccc(OC)c(Cl)c2)CC1,,-93.3
CCOc1cc(F)c(CCNC(=O)c2cc3sccc3n2Cc2ccccc2)cc1OCC,3.3 nM (active),
CCOc1ccc(CCNC(=O)c2cc3c(s2)CCC3)cc1OCC,332 nM (active),
CCOc1ccc(CCNC(=O)c2cccs2)cc1OCC,,-6.67
CCOc1ccc(CCNC(=O)CN(C)C)cc1OCC,,73.3
CCOc1ccc(CCNC(=O)c2cc3sccc3n2CCN2CCN(C)CC2)cc1OCC,332 nM (active),
CCOC(=O)C1CCN(C(=O)C(C)(C)NC(=O)Nc2ccc3sccc3c2)CC1,,-63.3
Cc1cccc(-c2ccc3ncnc(NCc4cccc(F)c4)c3c2)c1,,-96.7
CCn1c(C(=O)NCCc2ccc(OC)cc2)cc2sccc21,,177
CC(C)(C)OC(=O)N1CCCCC1C(=O)NC1CCCc2c1cnn2-c1ccc(F)cc1F (stereo not given),,26.7
CCOC(=O)C1CCN(C(=O)C(C)(C)NC(=O)Nc2ccc([N+](=O)[O-])cc2)CC1,,-60
CCOC(=O)C1CCN(C(=O)C(C)(C)NC(=O)Nc2cccc(C(=O)OC)c2)CC1,,-6.67
Cn1c(=O)n(-c2ccc(C(C)(C)C#N)cc2)c2c3cc(-c4cnc5ccccc5c4)ccc3ncc21,1180 nM (active),
O=C(O)CCc1ccc(NCc2cccc(Oc3ccccc3)c2)cc1,,70
CCOc1ccc(CCNC(C)=O)cc1OCC,,-23.3
CCOc1ccc(CCNC(=O)c2cc3sccc3n2Cc2ccncc2)cc1OCC,132 nM (active),
CCOc1ccc(CCNC(=O)C2(c3ccccc3)CC2)cc1OCC,,177
CCOC(=O)C1CCN(C(=O)C2(NC(=O)Nc3ccccc3Cl)CC2)CC1,,-60

SMILES,Potency,"activity, negative = lipid storage inhibition [%]"
COc1nc(-c2ccc3c(c2)OCO3)n(-c2ccc(NC(=O)CSc3ccccc3)cc2)n1,,43.3
O=C(NC1CCCc2c1cnn2-c1ccc(F)cc1F)C1CCCCC1 (stereo not given),,-93.3
O=C(NC1CCCc2c1cnn2-c1ccc(F)cc1F)c1ccc(C(=O)c2ccccc2)cc1 (stereo not given),,40
CC(C)(C)OC(=O)NCCOCCOCCOCCn1ncc2c1CCCC2NC(=O)c1ccccn1 (stereo not given),,-103
O=C(NC1CCCc2c1cnn2-c1ccc(F)cc1F)c1ccccn1 (stereo not given),23.5 nM (active) and 4.7 nM (active),
CCOc1ccc(CCNC(=O)c2ccccn2)cc1OCC,,180
CCOc1ccc(CCNC(=O)c2ccnn2Cc2cccc(C)c2)cc1OCC,,-100
CCOC(=O)C1CCN(C(=O)C(C)(C)NC(=O)Nc2ccc(C#N)cc2)CC1,,-43.3
CC(C)(C)OC(=O)NCCOCCOCCOc1cccc(-n2ncc3c2CCCC3NC(=O)c2ccccn2)c1 (stereo not given),18.7 nM (active),
CCOC(=O)C1CCN(C(=O)C(C)(C)NC(=O)Nc2ccc(Cl)cc2Cl)CC1,1480 nM (active),
O=C(Nc1cccc2nn(-c3ccc(F)cc3)cc12)c1ccccn1,,193
O=C(NC1CCCc2c1cnn2-c1ccc(F)cc1F)c1ccncc1 (stereo not given),,-80
O=C(NCCc1ccc(O)c(O)c1)c1cc2sccc2n1Cc1ccccc1,,26.7
CCOC(=O)C1CCN(C(=O)CNC(=O)Nc2ccccc2Cl)CC1,,-20
CCOc1ccc(CCNC(=O)c2cc3ccccc3n2Cc2ccc(Cl)c(F)c2)cc1OCC,5.9 nM (active),
Cc1cn(-c2cc(NC(=O)c3ccc(C)c(Nc4nccc(-c5cccnc5)n4)c3)cc(C(F)(F)F)c2)cn1,,110
CC(C)(C)OC(=O)NCCOCCOCCOc1ccc(-n2ncc3c2CCCC3NC(=O)c2ccccn2)cc1 (stereo not given),9.3 nM (active),
CCOc1ccc(CCNC(=O)c2cc3sccc3n2C(C)C)cc1OCC,187 nM (active),
CC1(C)CCC(c2ccc(Cl)cc2)=C(CN2CCN(c3ccc(C(=O)NS(=O)(=O)c4ccc(N[C@H](CCN5CCOCC5)CSc5ccccc5)c(S(=O)(=O)C(F)(F)F)c4)cc3)CC2)C1,526 nM (active),
CCOc1ccc(CCNC(=O)c2cc3sccc3n2Cc2ccccc2)c(F)c1OCC,,-100

# Source: PubChem BioAssay AID652175 (National Center for Advancing Translational Sciences (NCATS), 2013)
